About 83,000 compounds went through this panel and 20% of them were active in at least one assay; those are over-represented in the sample as a whole.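 Cell lines were cultured in 96-well plates, exposed to a single compound concentration, and assessed for percent growth 48 hours later.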 Calls of active or inactive are those of the source. The calls were made as follows: active = growth percent below 10; inactive = the rest.
Columns and labels:
Test in all cases: NCI-60 one-dose screen, 48 h (100 = growth as untreated, 0 = no growth, -100 = all killed)
Conditions in all cases: 10 µM unless noted
NCI-H23 lung = system: NCI-H23 lung
NCI-H226 lung = system: NCI-H226 lung
NCI-H322M lung = system: NCI-H322M lung
HOP-62 NSCLC = system: HOP-62 NSCLC
NCI-H460 lung = system: NCI-H460 lung
HOP-92 NSCLC = system: HOP-92 NSCLC
NCI-H522 lung = system: NCI-H522 lung
A549/ATCC NSCLC = system: A549/ATCC NSCLC
786-0 renal = system: 786-0 renal
COLO 205 colon = system: COLO 205 colon

Measured: growth

C=CCn1c(SCC(=O)Nc2ccc(C(=O)/C=C/c3cc(OC)c(OC)c(OC)c3)cc2)nnc1-c1cc(-c2ccc(S(N)(=O)=O)cc2)nc2ccccc12
inactive: NCI-H23 lung 88.9% | NCI-H226 lung 90.7% | NCI-H322M lung 105% | HOP-62 NSCLC 111% | NCI-H460 lung 94.9% | HOP-92 NSCLC 96.9% | NCI-H522 lung 92.7% | A549/ATCC NSCLC 107% | 786-0 renal 101% | COLO 205 colon 109%

C=CC(=O)NCc1cccc(Nc2ncc(Br)c(NCCCNC(=O)C3CCC3)n2)c1
active: NCI-H23 lung -37% | NCI-H226 lung -0.669% | NCI-H322M lung -13.1% | HOP-62 NSCLC -26.9% | NCI-H460 lung -41.9% | HOP-92 NSCLC -11.5% | NCI-H522 lung -38.8% | A549/ATCC NSCLC -9.64% | 786-0 renal -35.2% | COLO 205 colon -25.7%

CCCCCCCCCCCCCCCCCCOc1ccccc1CC(=O)OCC[N+]1(C)CCCCC1
inactive: NCI-H23 lung 29.8% | NCI-H226 lung 28.1% | NCI-H322M lung 84.6% | HOP-62 NSCLC 70% | NCI-H460 lung 62.2% | NCI-H522 lung 33.3% | A549/ATCC NSCLC 42.2% | 786-0 renal 31.2% | COLO 205 colon 55.6%
active: HOP-92 NSCLC -9.25%

O=C(/C=C\c1ccc(O)c(O)c1)c1ccccc1O
inactive: NCI-H23 lung 86.5% | NCI-H226 lung 71.4% | NCI-H322M lung 79.7% | HOP-62 NSCLC 98.7% | NCI-H460 lung 61.5% | HOP-92 NSCLC 55.6% | A549/ATCC NSCLC 55.7% | 786-0 renal 100% | COLO 205 colon 80.6%
active: NCI-H522 lung -61.3%

Cc1c(Cl)cccc1NC(=O)c1sc2nc3c(cc2c1N)CCCC3
active: NCI-H522 lung 4.4%
inactive: NCI-H23 lung 58.9% | NCI-H226 lung 69.3% | NCI-H322M lung 74.2% | HOP-62 NSCLC 25.2% | NCI-H460 lung 12.9% | HOP-92 NSCLC 25.6% | A549/ATCC NSCLC 39.1% | 786-0 renal 29.8% | COLO 205 colon 22.1%

Cc1ccc(C2(C)NC(=O)N(CC(=O)Nc3cccc(C)c3)C2=O)cc1 (stereo not given)
inactive: NCI-H23 lung 96.5% | NCI-H226 lung 84.5% | NCI-H322M lung 102% | HOP-62 NSCLC 102% | NCI-H460 lung 97.8% | HOP-92 NSCLC 63.8% | NCI-H522 lung 77.2% | A549/ATCC NSCLC 101% | 786-0 renal 104% | COLO 205 colon 116%

Oc1c(Cl)cc(Cl)c2ccc(CN3CCNCC3)nc12
inactive: NCI-H23 lung 52.7% | NCI-H226 lung 61.6% | NCI-H322M lung 58.1% | HOP-62 NSCLC 29.3% | NCI-H460 lung 31.8% | HOP-92 NSCLC 54.1% | NCI-H522 lung 67.8% | A549/ATCC NSCLC 30.8% | 786-0 renal 49.2% | COLO 205 colon 102%

CCOC(=O)C#Cc1c(CC(=O)OCC)nnn1[C@H]1O[C@@H](CO)[C@@H]2OC(C)(C)O[C@@H]21
inactive: NCI-H23 lung 95.3% | NCI-H226 lung 93.8% | NCI-H322M lung 93.9% | HOP-62 NSCLC 101% | NCI-H460 lung 104% | HOP-92 NSCLC 75.1% | A549/ATCC NSCLC 75.9% | 786-0 renal 83.9%
active: NCI-H522 lung -57.6% | COLO 205 colon -40.3%

Cc1nc2sc(C(=O)Nc3ccccc3)c(N)c2cc1C(O)c1ccccc1 (stereo not given)
active: NCI-H460 lung 4.01% | COLO 205 colon -8.82%
inactive: NCI-H23 lung 33.5% | NCI-H226 lung 64% | NCI-H322M lung 56.3% | HOP-62 NSCLC 39.6% | HOP-92 NSCLC 63.7% | NCI-H522 lung 12.8% | A549/ATCC NSCLC 24.4% | 786-0 renal 40.8%

COc1cccc(-c2cc(-c3ccc(Nc4nc(Nc5ccc(Cl)cc5)nc(Nc5ccc(Cl)cc5)n4)cc3)nc(N)c2C#N)c1
active: HOP-92 NSCLC -85.7% | COLO 205 colon -30.4%
inactive: NCI-H23 lung 37.9% | NCI-H226 lung 10.5% | NCI-H322M lung 99.9% | HOP-62 NSCLC 95% | NCI-H460 lung 69% | NCI-H522 lung 87.4% | A549/ATCC NSCLC 43% | 786-0 renal 59.2%

C#Cc1cccc(Nc2ncnc3ccc(-c4cnc(Cl)c(NS(C)(=O)=O)c4)cc23)c1
active: NCI-H23 lung -5.52% | NCI-H226 lung 2.26% | NCI-H322M lung -42.3% | HOP-62 NSCLC 3.57% | NCI-H460 lung 6.42% | HOP-92 NSCLC -17.1% | NCI-H522 lung -22.8% | A549/ATCC NSCLC -28.5% | 786-0 renal -14.6% | COLO 205 colon -69.2%

Cn1ccnc1C(=O)/C=C/c1ccc(CC(=O)Nc2cc(F)c(F)c(F)c2)cc1
inactive: NCI-H226 lung 58.1% | NCI-H322M lung 21.1% | HOP-62 NSCLC 11.8% | HOP-92 NSCLC 69.4% | NCI-H522 lung 12.3% | A549/ATCC NSCLC 28.6% | COLO 205 colon 24%
active: NCI-H23 lung 8.11% | NCI-H460 lung 5.19% | 786-0 renal 6.02%

CNC(=O)c1cc(Oc2ccc3nc(NC(=O)c4cc(C(F)(F)F)cc(C(F)(F)F)c4)sc3c2)ccn1
inactive: NCI-H23 lung 20.2% | NCI-H226 lung 23.3% | NCI-H322M lung 15.1% | HOP-62 NSCLC 16.3% | NCI-H460 lung 15.7% | A549/ATCC NSCLC 17.8% | COLO 205 colon 19.1%
active: HOP-92 NSCLC -32.5% | NCI-H522 lung -9.54% | 786-0 renal 9.65%

CNC(=O)c1cc(Oc2ccc3nc(NC(=O)Nc4ccc(F)cc4F)sc3c2)ccn1
inactive: NCI-H23 lung 47% | NCI-H226 lung 52.8% | NCI-H322M lung 62.2% | HOP-62 NSCLC 60.7% | NCI-H460 lung 63% | NCI-H522 lung 68.7% | A549/ATCC NSCLC 44.8% | 786-0 renal 64% | COLO 205 colon 87.1%
active: HOP-92 NSCLC -13.7%

Cc1ccc(C(F)(F)F)cc1N1CCN(C(=O)[C@H]2C[C@H]2c2ccc(C(F)(F)F)nc2)CC1
inactive: NCI-H23 lung 95.5% | NCI-H226 lung 84.3% | NCI-H322M lung 99.1% | HOP-62 NSCLC 97.7% | NCI-H460 lung 106% | HOP-92 NSCLC 60.5% | NCI-H522 lung 72% | A549/ATCC NSCLC 81.5% | 786-0 renal 93% | COLO 205 colon 91.6%

Nc1ccc(Cl)c2c(=O)c3ccccc3[nH]c12
inactive: NCI-H23 lung 71.3% | NCI-H226 lung 77% | NCI-H322M lung 99.8% | HOP-62 NSCLC 105% | NCI-H460 lung 91.2% | HOP-92 NSCLC 99.4% | NCI-H522 lung 69.8% | A549/ATCC NSCLC 80% | 786-0 renal 77.4% | COLO 205 colon 90.7%

NS(=O)(=O)Oc1cccc(-c2nc3sccn3c2-c2ccccc2)c1
inactive: NCI-H23 lung 76.2% | NCI-H226 lung 85.4% | NCI-H322M lung 89.7% | HOP-62 NSCLC 50.2% | NCI-H460 lung 38.9% | HOP-92 NSCLC 45.8% | NCI-H522 lung 61.5% | A549/ATCC NSCLC 52.6% | 786-0 renal 65.5% | COLO 205 colon 69.7%

COc1cc(CNC(=O)CCCC/C=C/C(C)C)ccc1OCc1cn(-c2cccc([N+](=O)[O-])c2)nn1
inactive: NCI-H23 lung 88% | NCI-H226 lung 90.9% | NCI-H322M lung 94.1% | HOP-62 NSCLC 97.4% | NCI-H460 lung 91.8% | HOP-92 NSCLC 70.4% | NCI-H522 lung 82.6% | A549/ATCC NSCLC 92% | 786-0 renal 73.4% | COLO 205 colon 107%

O=C(Nc1ccccc1CNc1nc(Nc2ccc(OCCN3CCCC3)cc2)ncc1Cl)NC1CCCCC1
active: 786-0 renal -25.2%
inactive: NCI-H23 lung 87.2% | NCI-H226 lung 97% | NCI-H322M lung 109% | HOP-62 NSCLC 83.3% | NCI-H460 lung 89.8% | HOP-92 NSCLC 65.5% | NCI-H522 lung 113% | A549/ATCC NSCLC 85.4% | COLO 205 colon 89.3%

COc1cccc(C2C(C#N)=C(N)Oc3c2ccc2ccccc32)c1 (stereo not given)
inactive: NCI-H23 lung 28.4% | NCI-H226 lung 47.1% | NCI-H322M lung 41.7% | HOP-62 NSCLC 39.6% | HOP-92 NSCLC 46.5% | A549/ATCC NSCLC 26.2% | 786-0 renal 20.6%
active: NCI-H460 lung 8.32% | NCI-H522 lung 7.11% | COLO 205 colon -41.8%

CCNCCNc1c(C)c(-c2ccc(C(F)(F)F)cc2)c(C#N)c2nc3ccccc3n12
inactive: NCI-H23 lung 90% | NCI-H226 lung 84.8% | NCI-H322M lung 84.3% | HOP-62 NSCLC 90.9% | NCI-H460 lung 94.1% | HOP-92 NSCLC 47.1% | NCI-H522 lung 76.8% | A549/ATCC NSCLC 88.7% | 786-0 renal 77% | COLO 205 colon 88.2%

C=CC(=O)Nc1ccc2ncnc(Nc3cccc(NS(=O)(=O)CCC)c3Cl)c2c1
inactive: NCI-H23 lung 68.9% | NCI-H226 lung 46.7% | NCI-H322M lung 15.8% | HOP-62 NSCLC 67.3% | NCI-H460 lung 68.6% | HOP-92 NSCLC 35.1% | NCI-H522 lung 17.8% | A549/ATCC NSCLC 50.8% | 786-0 renal 42.4% | COLO 205 colon 12%

COC(=O)c1ccc(-n2cc(CCCOS(=O)(=O)c3ccc(F)cc3)nn2)cc1
inactive: NCI-H23 lung 98.1% | NCI-H226 lung 97.9% | NCI-H322M lung 102% | HOP-62 NSCLC 106% | NCI-H460 lung 102% | HOP-92 NSCLC 100% | NCI-H522 lung 93.7% | A549/ATCC NSCLC 97% | 786-0 renal 97.1% | COLO 205 colon 107%

NC(=N\N=C/c1ccc(Cl)cc1Cl)/C(N)=N\N=C/c1ccc(Cl)cc1Cl
inactive: NCI-H23 lung 87.1% | NCI-H226 lung 62.8% | NCI-H322M lung 41% | HOP-62 NSCLC 83% | NCI-H460 lung 20.7% | HOP-92 NSCLC 43.8% | NCI-H522 lung 79.8% | A549/ATCC NSCLC 62.5% | COLO 205 colon 71.6%
active: 786-0 renal 3.29%

CC1(C)CC(=O)C2=C(C1)OC(C(=O)c1ccccc1)C2c1cccc(Oc2ccccc2)c1 (stereo not given)
inactive: NCI-H23 lung 48.5% | NCI-H226 lung 53.3% | NCI-H322M lung 75.1% | HOP-62 NSCLC 66.7% | NCI-H460 lung 51.4% | HOP-92 NSCLC 13.4% | NCI-H522 lung 38.2% | A549/ATCC NSCLC 29.9% | 786-0 renal 53.1% | COLO 205 colon 38.3%

Cc1ccc(Nc2cc(N)nc(N)n2)cc1
inactive: NCI-H23 lung 91.4% | NCI-H226 lung 110% | NCI-H322M lung 98.5% | HOP-62 NSCLC 101% | NCI-H460 lung 101% | HOP-92 NSCLC 90% | NCI-H522 lung 94.3% | A549/ATCC NSCLC 97.3% | 786-0 renal 99.6% | COLO 205 colon 105%

Oc1cccc(-c2nc(-c3n[nH]c(=S)n3-c3ccccc3)cc3c2[nH]c2ccccc23)c1
inactive: NCI-H23 lung 43.3% | NCI-H226 lung 52.6% | NCI-H322M lung 13.7% | HOP-62 NSCLC 28.4% | HOP-92 NSCLC 63.3% | A549/ATCC NSCLC 48.3% | 786-0 renal 18.4% | COLO 205 colon 68%
active: NCI-H460 lung 8.82% | NCI-H522 lung -28.3%

From PubChem BioAssay (NCI)
